Values without a mark were called inactive. Activity calls are given as the source filed them. Rule as the data show it: active = remaining activity below about 50%; inactive = the rest.
The molecules below were run against Phospholipase D2 (Homo sapiens) (UniProt O14939) (assay: cellular phospholipase D2 activity inhibition – cell-based, HEK293, single concentration (AID 602143;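 also: tested at 200 nM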)). Conditions: HEK293 cellular PLD2 activity, percent of control; stronger effect = lower value.
Phospholipase D2 (Homo sapiens), sequence (O14939 whole entry, looked up): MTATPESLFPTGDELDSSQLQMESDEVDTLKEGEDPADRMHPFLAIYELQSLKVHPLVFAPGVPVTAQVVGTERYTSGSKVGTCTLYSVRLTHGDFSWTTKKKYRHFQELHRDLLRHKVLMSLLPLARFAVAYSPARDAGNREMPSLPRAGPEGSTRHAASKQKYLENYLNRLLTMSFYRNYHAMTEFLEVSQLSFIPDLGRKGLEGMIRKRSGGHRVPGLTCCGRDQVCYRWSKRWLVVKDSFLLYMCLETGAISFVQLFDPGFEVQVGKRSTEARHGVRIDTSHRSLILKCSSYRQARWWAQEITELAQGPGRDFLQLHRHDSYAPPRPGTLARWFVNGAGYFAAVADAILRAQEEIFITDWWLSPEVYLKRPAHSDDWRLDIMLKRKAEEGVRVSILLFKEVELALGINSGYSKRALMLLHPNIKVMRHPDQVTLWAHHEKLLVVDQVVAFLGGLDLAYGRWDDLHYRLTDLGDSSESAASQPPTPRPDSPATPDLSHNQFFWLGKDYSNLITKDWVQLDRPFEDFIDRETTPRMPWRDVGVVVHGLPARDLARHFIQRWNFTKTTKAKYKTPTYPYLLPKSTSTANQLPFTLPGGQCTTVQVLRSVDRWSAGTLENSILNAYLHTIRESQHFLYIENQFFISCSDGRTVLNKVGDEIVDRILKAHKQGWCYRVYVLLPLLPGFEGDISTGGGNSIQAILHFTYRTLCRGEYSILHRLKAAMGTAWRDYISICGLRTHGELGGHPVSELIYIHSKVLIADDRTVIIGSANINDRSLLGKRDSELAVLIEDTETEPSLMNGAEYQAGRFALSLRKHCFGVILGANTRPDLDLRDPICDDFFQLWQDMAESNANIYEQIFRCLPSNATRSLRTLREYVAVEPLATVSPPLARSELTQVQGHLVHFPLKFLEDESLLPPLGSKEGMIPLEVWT
Phospholipase D2 (Homo sapiens), sequence (O14939 whole entry, looked up): as above

| SMILES | remaining activity |
| --- | --- |
| O=C(CCN1CCC2(CC1)C(=O)NCN2c1ccccc1)Nc1ccc(F)c(F)c1 | 147% |
| O=C(NCCN1CCC2(CC1)C(=O)NCN2c1ccccc1)c1ccc(-c2ccccc2)o1 | 50.1% |
| O=C(NCCN1CCC2(CC1)C(=O)NCN2c1cccc(F)c1)C(c1ccccc1)c1ccccc1 | 92.3% |
| O=C(NCCN1CCC2(CC1)C(=O)NCN2c1ccc(Cl)cc1)c1cc2cc(F)ccc2[nH]1 | 57% |
| O=C(NCCN1CCC2(CC1)C(=O)NCN2c1ccccc1)c1cnc2ccccc2c1 | 56.6% |
| O=C(C#Cc1ccccc1)NCCN1CCC2(CC1)C(=O)NCN2c1ccccc1 | 47.9% (active) |
| CC(C)(C)C(=O)NCCN1CCC2(CC1)C(=O)NCN2c1cccc(F)c1 | 74.9% |
| C[C@@H](CN1CCC2(CC1)C(=O)N(Cc1ccccc1)c1ccccc12)NC(=O)c1ccc2ccccc2c1 | 71.6% |
| O=C(c1ccc(F)c(F)c1)N1CCC[C@@H]1CN1CCC2(CC1)C(=O)NCN2c1ccccc1 | 124% |
| C[C@H](CN1CCC2(CC1)C(=O)NCN2c1ccccc1)NC(=O)c1ccc(F)cc1 | 81.7% |
| O=C(NCCN1CCC2(CC1)C(=O)NCN2c1ccc(F)c(F)c1)c1ccc2ccccc2c1 | 40.1% (active) |
| O=C(NCCN1CCC2(CC1)C(=O)Oc1ccccc12)c1cnc2ccccc2c1 | 57.4% |
| O=C(NCCN1CCC2(CC1)C(=O)NCN2c1ccc(F)c(F)c1)c1cnc2ccccc2c1 | 26.1% (active) |
